# Test results: PubChem BioAssay (NCI)
# This is part of a sample that, as a whole, favours compounds with a hit. Of some 83,000 tested, about 20% had one in any assay.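 Testing used 96-well plates and a 48-hour single-concentration exposure. Example: -40 means 40% of the starting cells died.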 Unmarked numbers belong to inactive results. Calls of active or inactive are those of the source. The calls were made as follows: active = growth percent below 10; inactive = the rest.
# Key:
# Experiment in all cases: NCI-60 one-dose screen, 48 h (100 = growth as untreated, 0 = no growth, -100 = all killed)
# Conditions in all cases: 10 µM unless noted
# HCT-15 colon = system: HCT-15 colon
# HT29 colon = system: HT29 colon
# SNB-75 CNS = system: SNB-75 CNS
# SNB-19 CNS = system: SNB-19 CNS
# U251 CNS = system: U251 CNS
# PC-3 prostate = system: PC-3 prostate
# SK-MEL-5 melanoma = system: SK-MEL-5 melanoma
# UACC-62 melanoma = system: UACC-62 melanoma
# LOX IMVI melanoma = system: LOX IMVI melanoma
# SK-MEL-28 melanoma = system: SK-MEL-28 melanoma
SMILES,growth (HCT-15 colon),growth (HT29 colon),growth (SNB-75 CNS),growth (SNB-19 CNS),growth (U251 CNS),growth (PC-3 prostate),growth (SK-MEL-5 melanoma),growth (UACC-62 melanoma),growth (LOX IMVI melanoma),growth (SK-MEL-28 melanoma)
CCN(CC)C(=S)SC(SC(=S)N(CC)CC)C(=O)c1nnn(-c2ccc([N+](=O)[O-])cc2)c1C,99%,87.3%,107%,90.8%,81.5%,78.1%,76.7%,86.5%,89%,104%
Cc1cc2c([nH]1)CSc1cc(S(=O)(=O)c3ccccc3)c(=O)[nH]c1-2,17.7% [100 µM],10.5% [100 µM],20% [100 µM],37.4% [100 µM],15.5% [100 µM],23% [100 µM],-36.7% [100 µM] (active),19.1% [100 µM],12.1% [100 µM],17.9% [100 µM]
Cc1ccc(Cl)cc1Nc1nc(C(F)(F)F)ccc1C(=O)N/N=C/c1cccnc1,19.2%,34.6%,52%,36.8%,2.89% (active),32.4%,-16.4% (active),27.6%,18.6%,39.9%
CCOC(=O)c1nc(Nc2ccc(NC(=O)Nc3ccc(F)cc3)cc2)c2ccccc2n1,100%,106%,78.7%,98%,103%,103%,93.9%,101%,90.9%,105%
C/C(Nc1ccc(Cl)c(Cl)c1)=C1\CCOC1=O,84%,84.8%,78.6%,106%,91%,86.8%,101%,71.2%,67.6%,111%
CC(C)(C)c1cc(-c2nc3ccc(N4CCN(S(C)(=O)=O)CC4)cc3[nH]2)cc(C(C)(C)C)c1O,69.2%,81%,73.8%,104%,90.2%,91.7%,95.7%,94.5%,91.8%,94.3%
O=C(Cc1ccccc1)Nc1nc(O)c(/C=C2\C(=O)C=Cc3ccccc32)s1,100%,111%,95.5%,92.3%,101%,92.4%,103%,94.6%,97.6%,114%
Cc1ccc(-c2nc3nc(-c4ccccc4)nc(N4CCNCC4)c3o2)cc1,-77% (active),-74.4% (active),-90.7% (active),-80.6% (active),-90.2% (active),-81.6% (active),-95.8% (active),-87.8% (active),-78.6% (active),-90.1% (active)
O=C1/C(=C/c2ccccc2Br)COc2ccc(O)c(O)c21,-1.56% (active),47.6%,23.2%,27%,4.99% (active),15.6%,46.9%,6.99% (active),-76% (active),42.3%
CN(C)c1ccc(Nc2cc(-c3cccc(OC(F)(F)F)c3)nc3ccc(N4CCCC4)cc23)cc1,-45.5% (active),-12.8% (active),55%,66%,-59.2% (active),18%,96.3%,90.1%,-73.7% (active),-85.3% (active)
O=S(=O)(NCCNc1nccc(-c2c(-c3cccc(F)c3)nc3occn23)n1)c1ccc(Br)cc1,77.9%,52.3%,78.4%,93.3%,85.5%,73.8%,76.3%,77.5%,75.9%,91.9%
CCOC(=O)c1c2c(n3ccc(C)cc13)C(=O)c1ccccc1C2=O,85.2%,87.8%,100%,98.4%,92.8%,78%,82.1%,92.6%,94%,111%
O=C1c2cccnc2C(=O)c2c1c(C(=O)NCCCN1CCCCC1)c1ccccn21,-71.8% (active),-1.92% (active),-95.3% (active),-72.8% (active),-48.4% (active),-18% (active),-99.5% (active),-61.4% (active),-71.4% (active),13.8%
Cc1nnc(NC(=O)c2nc(S(=O)(=O)Cc3ccc(F)cc3)ncc2Cl)s1,11.1%,23.8%,79.3%,92.8%,62.2%,71.4%,98.9%,19.8%,13.6%,50.5%
OCCOCCN(Cc1ccccn1)Cc1cc(I)cc(I)c1O,24.2%,98.5%,99.9%,94.7%,83.5%,75.5%,93.9%,94.8%,62.3%,95.4%
O=C(Cn1c(=O)sc2ccccc21)NNS(=O)(=O)c1ccccc1[N+](=O)[O-],103%,99.3%,83.3%,103%,97.9%,96.2%,101%,98.8%,96.4%,104%
CCO/C=N/C1=C(C#N)C(c2ccc(OC)cc2)c2sc3c(F)cccc3c2O1 (stereo not given),21.3%,7.69% (active),-8.92% (active),24%,24.7%,33.3%,-22.9% (active),12.2%,32.2%,60.4%
O=C(CN1C(=O)CCC1=O)Nc1ncc(Cc2ccc(F)cc2)s1,102%,106%,94.3%,96.3%,97.5%,92.4%,99.6%,92.1%,94.3%,106%
CCN1CCN(c2cc(C(=O)Nc3nc(-c4cc(OC)c(OC)c(OC)c4)cs3)cc(C(F)(F)F)c2)CC1,36.4%,18.3%,57%,80.7%,60.9%,57.1%,53.7%,75.4%,38.6%,51.8%
